PI5P4Ka inh = inhibitors of human PI5P4K alpha. hit rate 1.2% among 330,000. max response, %. P48426. PI5P4Kalpha enzyme, ADP-Glo luminescence, 60 min; hits give low values. AID 652105; active = max response of -50% or lower; inconclusive = between -30% and -50%; inactive = -30% or higher; also: value at the top dose of about 77 µM
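Controls without substrate or without enzyme flank wells where PI5P4Kalpha converts substrate using 5 microM ATP (final). Incubation lasts 60 minutes at room temperature; ADP formed is read by ADP-Glo luminescence.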
Pin1 inh = inhibitors of human Pin1 | Potency, µM (highest dose often 115 µM), inactives show at the top dose activity, negative = inhibition, hits mostly inhibitors | Q13526 | Pin1 FP peptide displacement, HiFluor488, 10 min | hit rate 0.009% among 390,000; active = well fitted inhibition curve with a large enough effect in the polarisation, with a control signal flat, not every such curve was filed as active; inconclusive = small, poorly fitted or top-dose-only effect, or effect the other way, or a change in a side signal; inactive = no such curve, though single readings can be large or run the other way; the % refers to the polarisation; also: potency is read from the fitted curve at half-maximal effect
PI4K2A inh = PI4K2A (human) kinase inhibition. hit rate 0.13% among 420,000. activity change, negative = inhibition, % at 76.9 µM. purified PI4K2A, ADP-Glo luminescence, 1 h; hits give low values. AID 1346378; in the data active = activity change below about -50%; inconclusive = mostly about -30% to -49%;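 also: -100% = wells without enzyme as full effect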
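PI4K2A activity was measured by ADP-Glo luminescence: enzyme (4 ug/mL stock) and phosphatidylinositol (1.2 mM stock) in Tris pH 7.5/MgCl2/EGTA/Triton X-100 buffer were reacted with ATP (300 microM stock) for one hour at ambient temperature.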
GCN5L2 inh = blocks human GCN5L2 histone acetyltransferase; Potency, µM (series often up to 58.9 µM), inactives show at the highest dose activity change, negative = inhibition, usual class: inhibitors; GCN5L2 HAT assay, ThioGlo1 CoA-SH fluorescence; hit rate 0.21% among 390,000; AID 504327; Q92830; also: potency is read from the fitted curve at half-maximal effect
Target sequence (Q92830 whole entry, looked up): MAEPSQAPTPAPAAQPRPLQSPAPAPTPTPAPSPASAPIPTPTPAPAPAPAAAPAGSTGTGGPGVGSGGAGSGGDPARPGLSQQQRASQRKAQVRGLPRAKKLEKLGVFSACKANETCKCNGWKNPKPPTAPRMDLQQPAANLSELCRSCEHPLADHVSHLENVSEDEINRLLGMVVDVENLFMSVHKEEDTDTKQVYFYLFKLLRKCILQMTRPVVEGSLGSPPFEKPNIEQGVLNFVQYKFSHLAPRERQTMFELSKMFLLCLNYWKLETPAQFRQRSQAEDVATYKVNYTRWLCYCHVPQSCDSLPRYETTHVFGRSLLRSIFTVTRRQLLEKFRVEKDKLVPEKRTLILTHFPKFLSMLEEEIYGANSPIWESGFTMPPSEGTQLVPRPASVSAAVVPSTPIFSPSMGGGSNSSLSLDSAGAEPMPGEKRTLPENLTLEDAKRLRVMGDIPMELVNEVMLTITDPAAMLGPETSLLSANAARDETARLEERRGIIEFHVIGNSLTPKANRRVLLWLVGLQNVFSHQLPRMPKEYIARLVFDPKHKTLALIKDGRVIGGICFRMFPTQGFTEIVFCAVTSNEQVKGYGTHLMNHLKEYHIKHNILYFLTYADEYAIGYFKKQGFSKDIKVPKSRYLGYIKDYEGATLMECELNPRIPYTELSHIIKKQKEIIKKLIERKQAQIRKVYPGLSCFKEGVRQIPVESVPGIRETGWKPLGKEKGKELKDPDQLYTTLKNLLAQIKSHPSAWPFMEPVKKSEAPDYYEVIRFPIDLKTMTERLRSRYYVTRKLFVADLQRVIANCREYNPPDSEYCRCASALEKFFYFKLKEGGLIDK
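ThioGlo1-coupled HAT assay: 20nM GCN5L2, 70uM acetyl-CoA, 75uM H3(1-25) peptide, pH 7.5. Fluorescence read at 340/540nm at start and after 20 min at room temperature.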
PGK inhibitor = T. brucei PGK inhibition; P07378; PGK/GAPDH coupled, Kinase-Glo luminescence, 60 min; Potency, µM (series often up to 57.5 µM), for the others: top-dose activity change, negative = inhibition, usual class: inhibitors; hit rate 0.043% among 380,000; also: potency is read from the fitted curve at half-maximal effect; nearly all actives have a fitted effect of over 60% in size
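Recombinant glycosomal PGK reaction used 1,3-bisphosphoglycerate generated in-well by GAPDH (100nM final) in 100mM TEA pH 7.6, 5mM MgCl2, 0.01% Tween-20. After 60 minutes at room temperature, ATP was read by Kinase-Glo Plus luminescence end-point.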
GoLoco inh red = RGS12 GoLoco-Gai1 interaction inhibition; P63096; Gai1:RGS12 GoLoco peptide FP, rhodamine, 10 min; Potency, µM (top dose mostly 61.6 µM), inactives show at the highest dose activity, negative = inhibition, usual class: inhibitors; hit rate 0.44% among 230,000; active = well fitted inhibition curve with a large enough effect, not every such curve was filed as active; inactive = no such curve, though single readings can be large or run the other way; also: potency is read from the fitted curve at half-maximal effect; nearly all actives have a fitted effect of over 30% in size
* hit, by the source's call; i = inactive; u = inconclusive; x = not tested or not shown; ! = not confirmed by another sample; [ ] = another dose, or the depositor's remark. In the library only some 1.2% were active in any assay of this set; here they are far more common. Unless noted, calls follow the shape of the dose curve; as a rule, active = well fitted curve in the direction sought with a large enough effect; inconclusive = small, poorly fitted or top-dose-only effect, or another doubt; inactive = no such curve, though single readings can be large; an effect the other way counts as inactive or inconclusive. Unless noted, % is scaled to controls: 0 for no effect and ±100 for the full control effect.

SMILES | PI5P4Ka inh | Pin1 inh | PI4K2A inh | GCN5L2 inh | PGK inhibitor | GoLoco inh red
O=C(O)CCCN1C(=O)/C(=C\c2ccco2)SC1=S | -27 | x | -26 | -9% | -9% | 43%
COc1ccccc1NC(=O)Nc1nc(CC(=O)Nc2cccc(F)c2)cs1 | 5 | 5% | -3 | -18% | 3% | x
O=C1/C(=C/c2cccs2)SC(=S)N1NS(=O)(=O)c1ccccc1 | -73* | -1% | 4 | -2% | 6% | -6%
N#CCCN(C(=O)CSc1nnc(-c2ccncc2)n1C1CC1)c1ccccc1 | 2 | -5% | -3 | -3% | -4% | x
COc1ccc(N(CC(C)C)S(=O)(=O)c2nnc(NC(=O)c3ccco3)s2)cc1 | u | -5% | -7 | 1µM*! | -4% | x
Nc1[nH]n(-c2ccccc2)c(=O)c1N=Nc1ccccc1[N+](=O)[O-] | x | -9% | 7 | -5%[0.501 µM] | i | 0%
COc1cc(NC(=O)c2cccnc2SC)cc(OC)c1OC | -4 | -7% | 2 | -16% | -6% | 4%
COc1ccccc1/C=C/C=N/NC(=O)Cc1cccn1C | u | u | -7 | -4% | i | 8%
CC1CCCC(C)N1C(=O)Cn1c(SCC(=O)NCc2ccc3c(c2)OCO3)nc2ccccc21 (stereo unspecified) | x | u | -11 | -1% | -5% | -4%
Cc1ccc(NC(=O)CN2C(=O)N/C(=C/c3ccccc3OCc3cccc(C(=O)O)c3)C2=O)cc1 | -29 | x | -20 | u | 22µM* | x
COc1ccc(-c2csc(C(O)(c3ccccc3)C(F)(F)F)n2)cn1 (stereo unspecified) | 21 | x | -2 | x | x | x
CC1(C)NC(=O)N(CC(=O)OCC(=O)c2ccc(Br)s2)C1=O | -64* | -6% | -4 | -10% | -9% | x
CC1CCN(c2ccc(NC(=S)NC(=O)c3ccco3)cc2)CC1 | -4 | -9% | 0 | 22µM* | -9% | 0%
Cc1ccc(S(=O)(=O)Nc2ccc(-n3cnnn3)cc2)c(C)c1 | -2 | 1% | -4 | -2% | -5% | x
O=C(NN1C(=O)/C(=C/c2cccs2)SC1=S)c1ccncc1 | -22 | 1% | 3 | 0% | i | 3%
Oc1c(Br)cc(Br)cc1/C=N/n1c(-c2ccccc2)n[nH]c1=S | -54* | u | -5 | -18% | -3% | x
Cc1cc(C=O)c(C)n1-c1ccc(Cl)c(C(=O)O)c1 | -54* | u | -5 | -15% | u | 3%
O=C(O)Cn1c(O)c(C2=c3ccccc3=NC2=O)sc1=O | -27 | u | -1 | 0% | -1% | x
O=C1C=CC(=O)N1CCCCCCN1C(=O)C=CC1=O | -58* | -1% | 4 | 0% | -3% | -38%
Cc1ccnc(N2C(=O)c3ccccc3C2O)c1 (stereo unspecified) | -58* | -1% | 7 | -9% | u | -1%
O=C(Nc1ccccc1)c1ccc(CSc2ncccn2)cc1 | 1 | u | -18 | -18% | -5% | 2.2µM*
COc1cc2ccc(=O)oc2c(O[C@@H]2O[C@H](CO)[C@@H](O)[C@H](O)[C@H]2O)c1O | 4 | u | -4 | 22µM* | 7% | x
O=C(NN=Cc1ccc(O)c(O)c1)c1ccccc1 | -28 | x | -4 | x | x | x
O=C1NC(=S)S/C1=C\c1ccc2ccccc2c1 | -62* | 12% | 1 | -3% | 4% | x
COc1cccc(/C=C/c2[nH]c(=O)[nH]c(=O)c2[N+](=O)[O-])c1O | -90* | -1% | -9 | -1% | 0% | x
SMILES | PI5P4Ka inh | Pin1 inh | PI4K2A inh | GCN5L2 inh | PGK inhibitor | GoLoco inh red
CCN(CC(=O)Nc1c(F)cccc1F)C(=O)CSCc1c(C)noc1C | 9 | -8% | 6 | -3% | -1% | x
COc1cccc(NC(=O)c2cccc3c(=O)c4c([nH]c23)CCCC4)c1 | x | 1% | 1 | -7% | 5% | x
O=C(NC1=C(Nc2ccc(Cl)cc2)C(=O)c2ccccc2C1=O)c1ccccc1 | u | 9% | -14 | -6% | -11% | -11%
CCCCCCCCCCCC1=C(O)C(=O)C=C(O)C1=O | -62* | 28µM* | -12 | x | -7% | 10%
O=C(CCN1C(=O)C2C3C=CC(C4CC34)C2C1=O)OCC(=O)c1ccccc1 (stereo unspecified) | -17 | 0% | 9 | -1% | -1% | x
O=C(COC(=O)c1ccc(NS(=O)(=O)c2cccs2)cc1)NCc1ccco1 | -72* | x | -30 | -7% | u | 11%
COc1ccc(NC(=S)NC(NC(=O)CCl)C(Cl)(Cl)Cl)c([N+](=O)[O-])c1 (stereo unspecified) | -55* | -7% | -21 | -18% | -3% | -8%
CCOc1ccccc1NC(=O)Nc1nnc(N(C)Cc2ccccc2)s1 | x | 1% | 0 | -2% | i | x
O=C(O)/C=C/c1cn(-c2ccccc2)nc1-c1ccc(-c2ccc([N+](=O)[O-])cc2)o1 | -60* | u | 0 | u | u | 1%
COc1ccc2cc3[n+](cc2c1O)CCc1cc2c(cc1-3)OCO2 | u | x | -52* | x | x | x
N#Cc1c(C#N)c(SSc2c(C#N)c(C#N)c(N)n2-c2ccccc2)n(-c2ccccc2)c1N | -81* | 0% | 1 | x | 1% | x
Nc1ccccc1Nc1nc2ccccc2[nH]1 | 0 | 3% | -14 | -2% | -5% | x
COc1ccc(N=C2S/C(=C\c3ccc(OCC(=O)O)cc3)C(=O)N2CCc2c[nH]c3ccccc23)cc1 | -57* | x | -1 | -16% | -16% | 1%
COc1cccc(CNC(=O)C(C)n2nc(C)n3c(cc4occc43)c2=O)c1 (stereo unspecified) | -2 | -6% | 15 | 3% | -4% | x
COc1ccccc1N1CCN(c2ccc(-c3ccccc3)nn2)CC1 | -20 | -1% | -10 | -11% | u | 13µM*
COc1ccc(/C=N/NC(=O)c2ccc(O)cc2O)cc1CSc1ccccn1 | -71* | u | -1 | -14% | u | 11%
CCOC(=O)C1CCN(C(=O)c2cc3ccc4ccc(C)[nH]c4c3n2)CC1 | x | -5% | -2 | -1% | i | x
Nc1ccc(Nc2nc3ccccc3[nH]2)cc1 | -52* | x | -4 | 0% | i | x
O=C(CCC(=O)N1CCSc2ccccc21)NCc1cccc(Cl)c1 | 5 | 2% | 0 | 4.5µM* | i | x
COc1cccc(/C=N/Nc2ccnc(=O)[nH]2)c1O | -20 | 6% | u | -2% | -18% | x
O=C(O)c1ccc(C(=O)c2ccc3c(c2)C(=O)N(Cc2ccco2)C3=O)cc1 | -71* | 0% | -3 | 0% | 2% | 1%
Cc1noc(C)c1-c1nc(NCc2cccs2)c2ccccc2n1 | x | x | x | 22µM* | x | -1%
COc1ccc(CNC(=O)C(C)OC(=O)CCN2C(=O)C3CC=CCC3C2=O)cc1 (stereo unspecified) | -4 | -3% | 2 | 1% | 5% | x
COc1ccc(C(=O)N(c2ccc(OC)cc2)S(=O)(=O)c2cccs2)cc1 | 0 | 5% | 7 | -10% | -1% | 3%
CC1=Nc2ccccc2/C1=C/c1sc(=S)n(-c2cccc(C(=O)O)c2)c1O | -55* | u | -1 | -22% | u | 48%

Bioassay records (PubChem BioAssay)
